# The supplement of paper PMC12645437, “Orthogonal IMiD-Degron Pairs Induce Selective Protein Degradation in Cells” (ACS Chemical Biology, 2025)
# In all, about 8,300 sequences were measured (“log2 fold change of degron read counts, EGFP-low vs EGFP+ sorted cells (limma voom), compound-induced degradation”: median about -1.1, highest 2% from about 3.2 on). Only a selection was taken, and the highest values are over-represented in it overall.
# T1: CRBN, Q96SW2
# T1 chain: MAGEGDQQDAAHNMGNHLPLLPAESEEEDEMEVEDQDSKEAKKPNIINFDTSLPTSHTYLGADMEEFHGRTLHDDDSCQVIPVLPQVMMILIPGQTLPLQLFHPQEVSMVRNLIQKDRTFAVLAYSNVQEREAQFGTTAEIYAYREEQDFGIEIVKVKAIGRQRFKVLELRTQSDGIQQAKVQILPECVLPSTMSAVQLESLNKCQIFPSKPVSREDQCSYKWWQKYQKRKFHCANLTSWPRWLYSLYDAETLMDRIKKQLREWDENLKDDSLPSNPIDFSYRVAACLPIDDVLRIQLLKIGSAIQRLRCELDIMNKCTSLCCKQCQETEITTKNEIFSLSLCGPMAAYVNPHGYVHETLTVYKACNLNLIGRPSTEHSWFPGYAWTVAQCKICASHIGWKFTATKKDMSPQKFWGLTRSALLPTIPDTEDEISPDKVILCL
# Molecular target: T1, CRBN, Q96SW2
# Experiment: log2 fold change of degron read counts, EGFP-low vs EGFP+ sorted cells (limma voom), compound-induced degradation; higher = more compound-induced degradation of the degron-EGFP fusion; degrons are variants of IKZF1/3 zinc finger 2; compound dose not given here
# Conditions: Jurkat, 18 h
# [1] = compound: compound 19 (5-tert-butyl-thalidomide)
# [2] = compound: compound 22 (5-morpholino-thalidomide)
# [3] = compound: compound 33 (diphenyl IMiD analogue)
# 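Note: pooled lentiviral library of zinc finger degron-EGFP fusions in mCherry-positive Jurkat cells, FACS-sorted after compound exposure, with degron abundance counted by next-generation sequencing.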
Sequence,log2 fold change of degron read counts [1],log2 fold change of degron read counts [2],log2 fold change of degron read counts [3],log2 fold change of degron read counts (compound: thalidomide)
"FQCPICGRDFTQKGNLLRHIKL [46F_47Q_49P_50I_52G_53R_54D_55F_67L_, Q9UKT9]",-1.62,-1.68,0.2,1.58
"FECPQCGAVFTQKGNLLRHIKL [46F_47E_49P_50Q_52G_53A_54V_55F_67L_, Q9UKT9]",-2.29,-2.41,0.278,0.0294
"FWCPICGAPFTQKGNLLRHIKL [46F_47W_49P_50I_52G_53A_54P_55F_67L_, Q9UKT9]",3.28,3.35,2.63,1.37
"FWCPICGAMFTQKGNLLRHIKL [46F_47W_49P_50I_52G_53A_54M_55F_67L_, Q9UKT9]",2.54,2.77,2,0.329
"FTCPICGHPFTQKGNLLRHIKL [46F_47T_49P_50I_52G_53H_54P_55F_67L_, Q9UKT9]",-1.82,-0.901,0.0444,0.479
"FTCPICGADFTQKGNLLRHIKL [46F_47T_49P_50I_52G_53A_54D_55F_67L_, Q9UKT9]",-0.0637,1.88,2.02,2.53
"FGCPICGADFTQKGNLLRHIKL [46F_47G_49P_50I_52G_53A_54D_55F_67L_, Q9UKT9]",1.78,0.634,1.7,0.267
"FHCPICGADFTQKGNLLRHIKL [46F_47H_49P_50I_52G_53A_54D_55F_67L_, Q9UKT9]",-0.22,-0.857,0.863,-0.761
"FGCPICGAPFTQKGNLLRHIKL [46F_47G_49P_50I_52G_53A_54P_55F_67L_, Q9UKT9]",3.74,2.38,1.84,1.66
"FTCPICGAPFTQKGNLLRHIKL [46F_47T_49P_50I_52G_53A_54P_55F_67L_, Q9UKT9]",2.68,3.44,2.65,3.25
"FGCNICGAPFTQKGNLLRHIKL [46F_47G_49N_50I_52G_53A_54P_55F_67L_, Q9UKT9]",0.653,0.355,0.00441,-0.248
"FWCNICGAPFTQKGNLLRHIKL [46F_47W_49N_50I_52G_53A_54P_55F_67L_, Q9UKT9]",2.88,2.66,1.69,0.25
"FHCDICGAPFTQKGNLLRHIKL [46F_47H_49D_50I_52G_53A_54P_55F_67L_, Q9UKT9]",3.18,2.85,1.67,0.346
"FHCPICGAPFTQKGNLLRHIKL [46F_47H_49P_50I_52G_53A_54P_55F_67L_, Q9UKT9]",3.64,3.39,2.87,2.28
"FICNQCGAMFTQKGNLLRHIKL [46F_47I_49N_50Q_52G_53A_54M_55F_67L_, Q9UKT9]",-2.72,-2.75,-0.507,-1.6
"FSCPICGHCFTQKGNLLRHIKL [46F_47S_49P_50I_52G_53H_54C_55F_67L_, Q9UKT9]",-2.27,-2.66,-1.41,-1.81
"FLCNICGAHFTQKGNLLRHIKL [46F_47L_49N_50I_52G_53A_54H_55F_67L_, Q9UKT9]",-1.65,-2,-0.489,-0.376
"FFCSVCGHTFTQKGNLLRHIKL [46F_47F_49S_50V_52G_53H_54T_55F_67L_, Q9UKT9]",-1.42,-2.35,-2.3,-2.45
"FNCNQCGAKFTQKGNLLRHIKL [46F_47N_49N_50Q_52G_53A_54K_55F_67L_, Q9UKT9]",-2.03,-2.67,-2.17,-1.99
"FQCNQCGHYFTQKGNLLRHIKL [46F_47Q_49N_50Q_52G_53H_54Y_55F_67L_, Q9UKT9]",-3.07,-2.91,-2.9,-2.48
"FYCNQCGATFTQKGNLLRHIKL [46F_47Y_49N_50Q_52G_53A_54T_55F_67L_, Q9UKT9]",-1.8,-0.678,-1.33,-2.43
"FHCDQCGAWFTQKGNLLRHIKL [46F_47H_49D_50Q_52G_53A_54W_55F_67L_, Q9UKT9]",-2.39,-3.42,-2.72,-2.68
"FYCEICGRDFTQKGNLLRHIKL [46F_47Y_49E_50I_52G_53R_54D_55F_67L_, Q9UKT9]",-2.29,-2.76,-1.95,-2.67
"FQCDQCGAQFTQKGNLLRHIKL [46F_47Q_49D_50Q_52G_53A_54Q_55F_67L_, Q9UKT9]",-2.81,-1.76,-1.35,0.414
"FFCEICGHMFTQKGNLLRHIKL [46F_47F_49E_50I_52G_53H_54M_55F_67L_, Q9UKT9]",-1.68,-2.18,-1.72,-2.01
"FECNQCGAYFTQKGNLLRHIKL [46F_47E_49N_50Q_52G_53A_54Y_55F_67L_, Q9UKT9]",-2.64,-2.84,-1.48,-1.4
"FMCEICGHVFTQKGNLLRHIKL [46F_47M_49E_50I_52G_53H_54V_55F_67L_, Q9UKT9]",-2.94,-3.04,-2.18,-2.54
"FKCNICGAWFTQKGNLLRHIKL [46F_47K_49N_50I_52G_53A_54W_55F_67L_, Q9UKT9]",-1.98,-2.92,-2.11,-1.78
